Our source for the AC50 and activity, negative = inhibition values is PubChem BioAssay AID1851 (National Center for Advancing Translational Sciences (NCATS), 2009).

The AC50 is the midpoint of the concentration-response curve, whichever way the signal moves.

Where “and” joins values, the source holds several entries; their conditions need not be identical. Equal entries are not always repeated. Out of some 16,000 compounds screened, about 2,600 (16%) were called active. Another 20% or so got no clear call; they are omitted. Not all results are given here. Unmarked numbers belong to inactive results. Calls follow the shape of the dose curve; as a rule, active = well fitted curve in the direction sought with a large enough effect; inconclusive = small, poorly fitted or top-dose-only effect, or effect the other way; inactive = no such curve, though single readings can be large or run the other way.
% is scaled to controls: 0 for no effect and ±100 for the full control effect.

Chain of Cytochrome P450 2D6 (Homo sapiens) (P10635 whole entry, looked up): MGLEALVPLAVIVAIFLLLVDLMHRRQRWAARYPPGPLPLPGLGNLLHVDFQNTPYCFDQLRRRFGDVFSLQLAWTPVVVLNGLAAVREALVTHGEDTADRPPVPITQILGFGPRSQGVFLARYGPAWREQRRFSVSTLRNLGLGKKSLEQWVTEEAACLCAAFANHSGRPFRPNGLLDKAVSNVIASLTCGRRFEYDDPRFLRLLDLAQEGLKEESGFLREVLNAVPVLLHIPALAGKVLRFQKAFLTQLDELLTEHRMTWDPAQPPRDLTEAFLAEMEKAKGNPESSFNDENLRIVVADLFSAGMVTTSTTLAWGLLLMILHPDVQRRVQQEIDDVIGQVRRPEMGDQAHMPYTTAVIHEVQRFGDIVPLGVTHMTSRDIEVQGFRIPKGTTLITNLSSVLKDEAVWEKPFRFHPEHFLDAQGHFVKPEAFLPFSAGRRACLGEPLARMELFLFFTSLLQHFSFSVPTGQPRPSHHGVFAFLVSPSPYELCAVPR

The assay has as its target Cytochrome P450 2D6 (Homo sapiens) (UniProt P10635). The assay can be described thus: Cytochrome panel assay with activity outcomes. As to conditions: recombinant CYP, pro-luciferin dealkylation, luminescence, p450-cyp2d6; series mostly up to 57.1 µM.
As to `O=C(c1ccco1)N(CCC(c1ccccc1)c1ccco1)Cc1ccco1` (configuration not stated), the AC50 result was “inactive”.

Take `COc1ccccc1CNc1nc(-c2ccc(N(C)C)cc2)nc2ccccc12`: the AC50 is 10 µM (active). For the compound `Oc1ccc(-c2[nH]ncc2-c2ccc(Cl)cc2)c(O)c1`, the AC50 is 8.91 µM (active). For the compound `COc1cccc(N2CCN(C(=S)Nc3cccc(C)c3)CC2)c1`, the AC50 entry was “inactive”.

As for `Cc1ccc(-n2c(SCC(=O)N3CCOCC3)nnc2-c2cccnc2)cc1`, the AC50 result is “inactive”. Take `CCOC(=O)C(NC(C)=O)C(OC(C)=O)c1cccc(N(CCO)CCO)c1` (configuration not stated): the AC50 entry is “inactive”.

`NC1CCN(c2cccc(Cl)n2)CC1`: the AC50 is 10 µM (active). As for `Nc1ncc(-c2ccccc2)n1CC1CCCO1` (configuration not stated), the half-maximal activity concentration (AC50) is 3.55 µM (active). Still for that read-out and setting: the result for `O=C(CSc1nc2ccccc2c(=O)n1NC(=O)c1ccccc1)c1ccc(Cl)cc1` reads “inactive”.

For the compound `Cc1ccc(C(=O)NC(=S)Nc2ccc3c(c2)OCCO3)c(C)c1`, the AC50 result is “inactive”. With `O=C(O)COC(=O)Cc1ccccc1Nc1c(Cl)cccc1Cl`, the AC50 entry was “inactive”. Consider `CCn1c(COc2ccccc2)nnc1SCC(=O)c1cccc([N+](=O)[O-])c1`, for which the AC50 entry is “inactive”.

Turning to `COc1ccc(C(=O)N2CCC3(CC2)CN(C(=O)Nc2cccc(C#N)c2)C3)cc1`, the AC50 result is “inactive”.

Take `COc1ccc(O)c(/C=N/NC(=O)CSc2nnc(C)n2-c2ccccc2)c1`: the AC50 result was “inactive”. The same measure, in the same setting: the same measure for `CC(C)(C)[Si](C)(C)c1c2c(nc3ccc(OCc4ccccc4)cc13)-c1cccc(=O)n1C2`: “inactive”; for `Cc1ccc(C2C(C(=O)c3ccco3)=C(O)C(=O)N2c2nnc(C)s2)cc1` (configuration not stated): “inactive”. For the compound `CC(=O)Nc1nnc(S(N)(=O)=O)s1`, the AC50 entry is “inactive”. Consider `N#C/C(=C\c1ccc(Cl)cc1)c1nc2ncccc2[nH]1`, for which the AC50 was 12.6 µM (active). In the case of `CCCCN(c1ccccc1)c1ncnc2c1cnn2C`, the activity, negative = inhibition was -12.5% [at 11.4 µM].

For `CCNc1ncc2ncc(=O)n(Cc3ccc(F)cc3)c2n1`, the AC50 result was “inactive”.

As for `COc1ccc2[nH]cc(CCNc3cc(-c4ccccc4OC)ncn3)c2c1`, the half-maximal activity concentration (AC50) is 12.6 µM (active).

Take `CCC(C)Nc1c([N+](=O)[O-])cc(C)cc1[N+](=O)[O-]` (configuration not stated): the AC50 result was “inactive”.

Regarding `O=c1[nH]c(=S)[nH]c(-c2ccccc2)c1Cc1c(O)ccc2ccccc12`, the activity, negative = inhibition is -6.41% [at 11.4 µM]. Consider `CCCn1nc(Oc2nc(NCC)nc(NC(C)C)n2)ccc1=O`, for which the AC50 result is “inactive”. As to `Cc1noc(C)c1-c1cncnc1NC1CC1`, the AC50 entry is “inactive”. Same read-out and setting: the same measure for `COc1cccc(NC(=O)c2oc3ccccc3c2NC(=O)c2ccc3c(c2)OCO3)c1`: “inactive”; for `N#CCCn1c(=O)c(CCc2ccccc2)nc2cnc(Nc3ccccc3)nc21`: “inactive”. Same read-out and setting: the same measure for `CCOC(=O)N1CCC(NS(=O)(=O)c2ccc3c(c2)C(C)(C)C(=O)N3C)CC1`: “inactive”; for `O=C1C=C(Nc2ccc(Cl)cc2)CC(c2ccc(Cl)cc2)C1` (configuration not stated): 8.91 µM (active); for `COc1cccc(-c2ccc3ncnc(NCCc4c[nH]c5ccc(OC)cc45)c3c2)c1`: 2.51 µM (active). As to `C=C(NC(=O)C(=C)NC(=O)c1csc(C2=N[C@@H]3c4csc(n4)[C@@H]4NC(=O)c5csc(n5)[C@@H]([C@](C)(O)[C@H](C)O)NC(=O)[C@@H]5CSC(=N5)/C(=C/C)NC(=O)[C@@H]([C@H](C)O)NC(=O)c5csc(n5)[C@]3(CC2)NC(=O)[C@@H](C)NC(=O)C(=C)NC(=O)[C@@H](C)NC(=O)[C@@H]([C@@H](C)CC)N[C@H]2C=Cc3c([C@H](C)O)cc(nc3[C@@H]2O)C(=O)O[C@H]4C)n1)C(N)=O`, the activity, negative = inhibition is -0.464% [at 25.6 µM]. As to `COc1ccc(CNC(=O)CN(CC2CCCO2)C(=O)CNS(=O)(=O)c2ccccc2)cc1` (configuration not stated), the AC50 result is “inactive”. Turning to `COCCNC(=O)c1sc2nc(-c3ccccc3)cn2c1C`, the AC50 entry was “inactive”. For `CC(=O)O[C@H]1C2=CO[C@H](C)[C@H]3[C@H]4C5=C([C@H](O)[C@H]6O[C@@H]6C5=O)[C@H](O[C@H]4C)[C@@]23C(=O)[C@H]2O[C@@H]21`, the activity, negative = inhibition was 17.5% [at 11.4 µM]. For the compound `COc1ccc(-n2c(CNC(=O)c3ccc(S(=O)(=O)N4CCCC4)cc3)n[nH]c2=S)cc1`, the AC50 entry was “inactive”. As to `COc1ccccc1NC(=O)CCN1C(=O)C2CC=C(Cl)CC2C1=O` (configuration not stated), the AC50 entry was “inactive”. The same measure, in the same setting: the result for `OC[C@@H]1O[C@@H](n2cnc3c(NC4CCCC4)ncnc32)[C@H](O)[C@H]1O` reads “inactive”; that for `COC(=O)N/N=C\C=C\c1ccc2c(c1)OCO2`, 11.2 µM (active).

As to `CCCC(O)(CCC)C(=O)NN1CCCCC1`, the AC50 entry was “inactive”. With `COC(=O)[C@@]1(Cc2ccc(OC)cc2)[C@H]2c3cc(C(=O)N4CCCC4)n(CCc4c[nH]c5ccc(O)cc45)c3C[C@H]2CN1C(=O)c1ccccc1`, the AC50 result is “inactive”.

Consider `CN(Cc1ccco1)c1cc(-c2cccc(C#N)c2)ncn1`, for which the AC50 result was “inactive”. For the compound `COc1ccc(NC(=O)C23CC4CC(C2)CC(n2cnc(Br)n2)(C4)C3)c(C)c1`, the AC50 entry is “inactive”. Take `O=c1c(-c2ccc(Cl)cc2)nc2cncnc2n1Cc1ccccc1Cl`: the AC50 result is “inactive”. For the compound `O=C(c1cc(C(F)(F)F)cc(C(F)(F)F)c1)N1CCC2(CCCN(Cc3nccs3)C2)CC1`, the AC50 entry was “inactive”.

`COC(=O)[C@@H]1CC[C@H](C)[C@@H](c2ccc(C)cc2)N1C(=O)c1ccc(/C=N\O[C@@H](C)c2cn([C@H](CO)Cc3ccccc3)nn2)cc1`: the activity, negative = inhibition was 12.4% [at 11.4 µM] and -16.1% [at 11.4 µM].

On to `Cc1ccc(CNCC(O)(c2ccc(F)cc2)c2ccc(F)cc2)cc1`, for which the AC50 is 1 µM (active). The same measure, in the same setting: the result for `CC1(CCC#N)N=C(SCCC#N)N(c2ccccc2)C1=O` (configuration not stated) reads “inactive”; that for `CCCCSc1nc(C)cc(NC(=S)Nc2ccc(OC)cc2)n1`, “inactive”; that for `N[C@@H](Cc1ccc(O)c(O)c1)C(=O)O`, “inactive”. As to `O=C(O)Cn1ccnc1[N+](=O)[O-]`, the activity, negative = inhibition was 0.12% [at 11.4 µM].

In the case of `COc1ccc(/C=C(\C#N)C(N)=O)c(OC)c1`, the activity, negative = inhibition is -4.62% [at 11.4 µM].

Consider `COc1ccc2[nH]cc(CCNc3ncnc4ccc(-c5ccc6c(c5)OCO6)cc34)c2c1`, for which the AC50 is 2.51 µM (active). For `CO/N=C(\C(=O)N[C@@H]1C(=O)N2C(C(=O)O)=C(COC(C)=O)CS[C@@H]12)c1csc(N)n1`, the AC50 result was “inactive”. Take `CCOC(=O)C1CCCN(C/C=C/c2ccccc2[N+](=O)[O-])C1` (configuration not stated): the AC50 was 0.0708 µM (active).

As to `N#CCCn1c(=O)c(-c2cccc(C#N)c2)nc2cnc(N3CCOCC3)nc21`, the AC50 result is “inactive”. Take `CCCCn1c(NCc2ccccc2NS(=O)(=O)c2ccc(C)cc2)nc2ccccc21`: the AC50 is 0.501 µM (active).

Turning to `COc1ccc(C[C@@H]2c3cc(OC)c(OC)cc3CC[N@+]2(C)CCC(=O)OCCCCCOC(=O)CC[N@@+]2(C)CCc3cc(OC)c(OC)cc3[C@H]2Cc2ccc(OC)c(OC)c2)cc1OC`, the activity, negative = inhibition is -15.6% [at 25.6 µM]. For the compound `CN(C)C(=O)c1ccc(-c2ccc3ncnc(N4CCC(C(=O)O)CC4)c3c2)cc1`, the AC50 result was “inactive”. Turning to `Cn1cc(C(=O)OCC2CCN(CCNS(C)(=O)=O)CC2)c2ccccc21`, the AC50 result is “inactive”. On the same count and under the same terms, the same measure for `COC(=O)N1CCC2(CC1)CN(C(c1ccccc1)c1ccccc1)C2`: 0.794 µM (active). The same measure, in the same setting: the same measure for `Cc1ccc(OCCOCCn2ccnc2)c(Br)c1`: 1 µM (active); for `Cc1ccc(OC(=O)c2cccc(C(=O)Oc3ccc(C)cc3)n2)cc1`: “inactive”. Same read-out and setting: the result for `CCCC(=O)N1CCN(c2ccc(NC(=O)c3ccc(OCC)c([N+](=O)[O-])c3)cc2)CC1` reads “inactive”; that for `N#Cc1ccc(CN2CC[C@@]3(CCCN(C(=O)c4cc(C(F)(F)F)cc(C(F)(F)F)c4)C3)C2)cc1`, “inactive”; that for `COCCn1c(=O)c(-c2cn(C)c3ccccc23)nc2cnc(N3CCNCC3)nc21`, “inactive”.

As to `NC1=C2NC=N[C@@H]2N(C/C=C\c2ccccc2)C=N1`, the activity, negative = inhibition was -12.6% [at 11.4 µM].

`CC(C)(C)c1ccc(S(=O)(=O)/C=C\C#N)cc1`: the AC50 result is “inactive”. Take `C[n+]1cn(CC(O)COCc2ccccc2)c2ccccc21` (configuration not stated): the AC50 is 1.12 µM (active). Turning to `COc1ccc2c(c1)Cc1sc(NC(=O)c3ccco3)nc1-2`, the AC50 entry was “inactive”. Turning to `CO[C@]1(NC(=O)Cc2cccs2)C(=O)N2C(C(=O)O)=C(COC(N)=O)CS[C@H]21`, the AC50 entry was “inactive”. Regarding `Cc1ccc(S(=O)(=O)NNc2ccccc2)cc1`, the AC50 is 7.94 µM (active). On to `CCOC(=O)/C(=C/Nc1ccccc1)[N+](=O)[O-]`, for which the AC50 result was “inactive”. Still for that read-out and setting: the result for `COCCNc1nc(-c2cccc(NS(C)(=O)=O)c2)nc2ccccc12` reads “inactive”. With `C[C@@H](C[N+](C)(C)C)OC(N)=O`, the AC50 result was “inactive”.

Turning to `CNc1ncncc1-c1ccc(C(=O)N(C)C)cc1`, the AC50 result is “inactive”. On the same count and under the same terms, the same measure for `O=C(CN1C(=O)c2ccccc2C1=O)NCC(=O)OCC(=O)c1ccc(Br)cc1`: “inactive”; for `O=C(CCN1C(=O)/C(=C/c2cccc(Br)c2)SC1=S)NNC(=O)c1cccnc1`: “inactive”; for `Cc1cccc(NC(=O)Cn2c(=O)n3nc(CCn4nc(C)cc4C)nc3c3ccccc32)c1`: 14.1 µM (active). Same read-out and setting: the same measure for `CNc1nc(Cl)nc(NC(C)(C)C)n1`: “inactive”; for `CC(C)[C@H](NC(=O)OC(C)(C)C)[C@@H](O)CC(=O)OC(C)(C)C`: 3.16 µM (active); for `Nc1ccccc1C#Cc1ccccc1`: “inactive”.

Turning to `COc1ccc(-n2c(N)c(C(=O)NCc3ccco3)sc2=S)cc1`, the AC50 result is “inactive”. Take `Cn1c(=O)cc(SCC(=O)NCCCN2CCOCC2)c2ccc(Cl)cc21`: the AC50 entry was “inactive”.

Take `COc1cccc(CNC(=O)C2CCN(S(=O)(=O)N3CCCCC3)CC2)c1`: the AC50 result was “inactive”.

Consider `COc1ccc(CCNC(=O)CC(NS(=O)(=O)c2ccc(NC(C)=O)cc2)C(C)C)cc1OC` (configuration not stated), for which the AC50 entry was “inactive”. The same measure, in the same setting: the same measure for `Cc1ccccc1OCCCN1CCCC1`: 14.1 µM (active). The same measure, in the same setting: the same measure for `N#Cc1cccc(-c2cc(NCc3cccnc3)ncn2)c1`: “inactive”; for `Cc1cc(S(=O)(=O)NCCCN2CCOCC2)ccc1F`: 12.6 µM (active). Same read-out and setting: the result for `CCC/C=C(\CCC)C(NS(=O)(=O)c1cccc2cccnc12)c1ccc(-c2ccccc2)cc1` (configuration not stated) reads “inactive”; that for `COc1ccc(Oc2ncc3nc(-c4ccc(Cl)cc4)c(=O)n(C)c3n2)cc1`, “inactive”; that for `CC(=O)c1sc(NC(=O)C(C)C)nc1C`, “inactive”.

`CCNc1ncc2nc(CCc3ccccc3)c(=O)n(Cc3cccc(OC)c3)c2n1`: the AC50 result is “inactive”. Turning to `Cc1ccc(NC(=O)c2cc(Cl)nc3ccccc23)cc1`, the AC50 is 0.178 µM (active). The same measure, in the same setting: the same measure for `O=C(NNS(=O)(=O)c1ccc(Cl)cc1)c1cnn(-c2ccccc2)c1-n1cccc1`: 2 µM (active); for `COc1ccc(-n2c(=O)c(-c3ccc(F)cc3)nc3cncnc32)cc1`: “inactive”.

As to `O=C(Nc1ccccc1N1CCOCC1)c1ccccc1[N+](=O)[O-]`, the AC50 entry is “inactive”. On the same count and under the same terms, the result for `Cn1c(=O)c(-c2cccc(Cl)c2)nc2cncnc21` reads “inactive”.
